Data from PubChem BioAssay (Tox21).
Results filed as inconclusive are left out. Activity calls are given as the source filed them. Calls come from the whole dose curve; as a rule, active = well fitted cell-killing curve with a large enough effect in the repeat runs; inconclusive = weak or mixed curves, or effect the other way; inactive = no such curve, though single readings can be large or run the other way.

Experiment: qHTS assay to identify small molecule antagonists of the glucocorticoid receptor (GR) signaling pathway - cell viability counter screen (AID 720693); note: nearly all actives have a fitted effect of over 55% in size
Details: GR-bla HeLa viability, CellTiter-Glo luminescence, 18 h, with 5 nM dexamethasone present; series mostly up to 58.5 µM
Excerpt: National Center for Advancing Translational Sciences [NCATS]
NIH Chemical Genomics Center [NCGC]
U.S. Environmental Protection Agency [EPA]
National Institutes of Environmental Health Sciences [NIEHS]
National Toxicology Program [NTP]
U.S. Food and Drug Administration [FDA]
The Glucocorticoid receptor (GR) is one of the members of the nuclear receptor family of ligand-dependent transcription factors. GR plays a critical role in carbohydrate, protein and lipid metabolisms and programmed cell death. CellSensor GR-bla HeLa cell line (Invitrogen) contains a beta-lactamase reporter gene under the control of the glucocorticoid response element stably integrated into HeLa cells, a cervical cancer cell line that expresses glucocorticoid receptor. The activation of the reporter gene under culture conditions can be detected by fluorescence intensity. This cell line has been used to screen the Tox21 10K compound library and to identify the compounds that inhibit the GR signaling. The cytotoxicity of the Tox21 compound library against the GR-bla HeLa cell line was tested in parallel by measuring the cell viability using CellTiter-Glo assay in the same wells.
Tox21 Assay Protocol Summary:
The GR-bla HeLa cells were dispensed at 1500 cells/5 ul/well in 1536-well black wall/clear bottom plates using a Multidrop Combi (ThermoFisher Scientific, Waltham, MA) dispenser. After the assay plates were incubated at a 37 C/5% CO2 incubator for 4 hours, 23 nL of compounds dissolved in DMSO, positive controls or DMSO only was transferred to the assay plate by a pintool station (Kalypsys, San Diego, CA), followed by addition of 1 uL of dexamethasone (5 nM, final concentration in the well). The plates were incubated at 37 C for 18 hours. After 1 uL of LiveBLAzerTM B/G FRET substrate was added using a Flying Reagent Dispenser (Aurora Discovery, San Diego, CA), the plates were incubated at room temperature (RT) for 2 hours, and fluorescence intensity was measured by an Envision plate reader (PerkinElmer, Shelton, CT). After measurement of bla assay, 3 ul CellTiter-Glo (Promega, Madison, WI) was added to measure the cytotoxicity and the plates were then incubated at RT for 30 min. The luminescence was measured using a ViewLux (Perkin Elmer) plate reader.

Row | Compound | outcome
1 | Nc1nc(N)nc(-c2ccccc2)n1 | inactive
2 | C[C@]12CC[C@@H]3c4ccc(O)cc4CC[C@H]3[C@@H]1C[C@@H](O)[C@@H]2O | inactive
3 | CC(=O)OC1CC(C)OC(C)O1 (stereo not given) | inactive
4 | CC(CCl)OP(=O)(OC(C)CCl)OC(C)CCl (stereo not given) | inactive
5 | COCCOC(=O)c1ccccc1C(=O)OCCOC | inactive
6 | CCCCOC(=O)c1ccc(N)cc1 | inactive
7 | C[Si]1(C)O[Si](C)(C)O[Si](C)(C)O[Si](C)(C)O1 | inactive
8 | Cc1ccc(S(=O)(=O)N=C=O)cc1 | inactive
9 | CN(C)c1ccc(Cc2ccc(N(C)C)cc2)cc1 | inactive
10 | O=C1c2ccccc2CCc2ccccc21 | inactive
11 | CC(C)(C)c1cc(Cc2cc(C(C)(C)C)c(O)c(C(C)(C)C)c2)cc(C(C)(C)C)c1O | inactive
12 | CCNc1ccccc1 | inactive
13 | C=CC[N+](C)(C)CC=C | inactive
14 | O=C(O)CCCCCCCCC(=O)O | inactive
15 | Nc1ccc(Cl)c(N)c1 | inactive
16 | N[C@H](Cc1c[nH]c2ccccc12)C(=O)O | inactive
17 | c1ccc2c(c1)Cc1ccccc1-2 | inactive
18 | CC(C)CC(=O)CC(C)CC(C)C (stereo not given) | inactive
19 | NCCNCCN | inactive
20 | CC(CCO)CC(C)(C)C (stereo not given) | inactive

Row | Compound | outcome
21 | CCNc1cccc(C)c1 | inactive
22 | CCNC(=S)NCC | inactive
23 | C=C(C)C(=O)OCC(C)C | inactive
24 | O=C(O)c1ccccc1C(=O)O | inactive
25 | COc1ccc(CCC(C)=O)cc1 | inactive
26 | CC(=O)OCCOC(C)=O | inactive
27 | N#Cc1ccccc1 | inactive
28 | C=CC(C)CCCC(C)(C)O (stereo not given) | inactive
29 | C=C(C)[C@H]1CC=C(C)C(=O)C1 | inactive
30 | CC(C)CCCCCCCOC(=O)CCCCC(=O)OCCCCCCCC(C)C | inactive
31 | CC1(C)NC(=O)NC1=O | inactive
32 | CCCCCCCCCCN | inactive
33 | CC(=O)Oc1ccc(C)cc1 | inactive
34 | Cc1ccc(C(C)C)c(O)c1 | inactive
35 | CCCCCCCCCCCCCCCCO | inactive
36 | CCc1ccccc1CC | inactive
37 | CC1(C)CC(N)CC(C)(CN)C1 (stereo not given) | inactive
38 | CC(C)=CCl | inactive
39 | Cc1ccc2ncccc2c1 | inactive
40 | CCCCC(C=O)CC (stereo not given) | inactive
